# Results published in PubChem BioAssay AID624078 (Southern Research Specialized Biocontainment Screening …, 2012).
# Entries with a potency or affinity are not part of this list. Calls of active or inactive are those of the source. No rule for the calls is given here.
# Assay: viability of BHK-21 cells – cell-based, secondary screen, cytotoxicity control for flavivirus guanylyltransferase probe project (AID 624078)
# Settings: BHK-21 cell viability cytotoxicity; series mostly up to 100 µM
compound,measurement,value
Cn1c(=O)c2[nH]c(-c3ccccc3)c(O)c2n(C)c1=O,outcome,inactive
